Paper PMC4552634, “A New Set of Chemical Starting Points with Plasmodium falciparum Transmission-Blocking Potential for Antimalarial Drug Discovery” (PLoS ONE, 2015)
In all, about 13,000 compounds went through this assay and about 3,200 (25%) showed an effect of 50% or more. Some of the results follow.

What follows are compounds tested on P. falciparum stage V gametocytes. Details: 48 h, 5 µM; inhibitor.
Design: BacTiter-Glo ATP luminescence viability of purified stage V gametocytes in 384-well plates, per cent inhibition versus DMSO

| SMILES | % Inhibition [%] |
| --- | --- |
| O=C(O)C(F)(F)F.OC1CCCN(Cc2ccc(-c3ccc(-c4nc5ccccc5[nH]4)cc3)cc2)C1 (centres unmarked) [TCMDC-133829] | -32.2 |
| COc1ccc(C2C(C(=O)Nc3ccc4c(c3)OCO4)c3cc(OC)c(OC)cc3C(=O)N2C)cc1 (centres unmarked) [TCMDC-123593] | 37.81 |
| O=[N+]([O-])c1ccc(CNCCCCCCNCc2ccc([N+](=O)[O-])c3ccccc23)c2ccccc12 [TCMDC-137830] | 10.64 |
| O=C(O)C(F)(F)F.c1ccc2[nH]c(-c3ccc(-c4ccc(CN5CCN(CCN6CCOCC6)CC5)cc4)cc3)nc2c1 [TCMDC-133928] | -28.02 |
| O=C(Nc1cccc(CN2CCN(C(=O)c3cccc(Cl)c3)CC2)c1)c1ccco1 [TCMDC-136322] | -11.21 |
| c1ccc2sc(-c3csc(Nc4ccncc4)n3)nc2c1 [TCMDC-135159] | -15.83 |
| N#Cc1ccc(-c2ccc(C(=O)Nc3ccc4c(c3)CCN(C3CCC3)CC4)nc2)cn1 [TCMDC-136030] | 49.39 |
| O=C(NCCc1ccccc1)N(Cc1cccc(-c2ccc(CNCc3ccc4c(c3)OCO4)cc2)c1)C1CCN(Cc2ccccc2)CC1 [TCMDC-140619] | 40.48 |
| Cn1c(Nc2cc(C(C)(C)C)on2)nc2cc(Nc3ccnc(Nc4cccc(S(=O)(=O)N5CCOCC5)c4)n3)ccc21 [TCMDC-134098] | 97.72 |
| CCc1ccc(S(=O)(=O)Nc2ccc(CCN(C)C3CCN(C)CC3)cc2)cc1 [TCMDC-134082] | 40.08 |
| CCOc1ccc(NC(=O)c2ccc(NCCCN3CC(C)CC(C)C3)c([N+](=O)[O-])c2)cc1 (centres unmarked) [TCMDC-125692] | 30.09 |
| CC(C)CCN1CCC(Oc2ccc(NC(=O)c3ccc4ncccc4c3)cc2Cl)C1 (centres unmarked) [TCMDC-133982] | 6.933 |
| S=C(NCCCCCN1CCC(c2c[nH]c3ccccc23)CC1)Nc1ccc(Cl)c(Cl)c1 [TCMDC-139170] | -11.79 |
| CCCCCCCCn1c2c(c(=N)c3c1CCC3)CCCC2 [TCMDC-125653] | 74.53 |
| Clc1ccc(-c2nc3ccc(-c4ccc5nc(-c6ccc(Cl)cc6)[nH]c5c4)cc3[nH]2)cc1 [TCMDC-123460] | 1.652 |
| c1cc(COc2ccc(C3=NCCN3)cc2)nc(COc2ccc(C3=NCCN3)cc2)c1 [TCMDC-137805] | -1.887 |
| O=C(/C=C/c1c(Cl)cccc1Cl)NC1CCC(CN2CCC(Cc3cc4ccccc4[nH]3)CC2)CC1 (centres unmarked) [TCMDC-140233] | 51.23 |
| COc1cc2nc(NCCC(C)C)n3nc(-c4ccccc4)nc3c2cc1OC [TCMDC-124451] | -18.82 |
| C=CCCCNCC(NCCCNc1cc(=O)c2ccccc2[nH]1)c1cc(Br)cc(Br)c1 (stereo not drawn) [TCMDC-140371] | -52.81 |
| COc1ccc(Br)cc1/C=C/C(=O)Nc1cccc(C2CCCN(C)C2)c1 (centres unmarked) [TCMDC-133710] | 13.98 |
| CCOC(=O)c1ccc(N2CCCCC2)c(NC(=O)C(Cl)(Cl)Cl)c1 [TCMDC-125786] | -22.75 |
| O=C(COc1cnc2ccccc2n1)Nc1ccccc1Sc1ccc(Cl)cc1 [TCMDC-124892] | 99.33 |
| CCNc1cc(C(=O)N[C@@H](Cc2ccccc2)[C@H](O)CNC(CC)c2cccc(Cl)c2)cc(N2CCCCS2(=O)=O)c1 (stereo partly drawn) [TCMDC-135221] | 3.057 |
| O=C(CCCCCNC(=O)c1ccc(O)c(-c2ccc(Cl)c(Cl)c2)c1)NCc1cccc2ccccc12 [TCMDC-140875] | 8.372 |

| SMILES | % Inhibition [%] |
| --- | --- |
| COc1cc(Cc2cnc(N)nc2N)cc(OCCNC(=O)OCc2ccccc2)c1OC [TCMDC-138056] | -17.39 |
| N#Cc1ccccc1N1CCN(C2CCC(NC(=O)c3n[nH]c4cc(C(F)(F)F)ccc34)CC2)CC1 (centres unmarked) [TCMDC-134100] | -13.75 |
| COc1ccc(O)c(C(=O)c2cnc3c(c2)c(-c2ccc(F)cc2)c(C#N)c(=O)n3C)c1 [TCMDC-124509] | -11.41 |
| COc1cccc(C(=O)Nc2ccc(Nc3nc(C)cc(N(C)C)n3)cc2)c1 [TCMDC-124720] | -4.624 |
| CCn1ncc(Cl)c1CN(C)S(=O)(=O)c1ccc(Br)cc1 [TCMDC-124902] | 30.97 |
| Cc1cc(N[C@@H](Cc2ccccc2)C(=O)NCc2cccc(F)c2)nc(NCC2CCCCC2)n1 [TCMDC-134928] | 5.769 |
| Cc1cc(Nc2ccc3ccccc3c2)n2ncnc2n1 [TCMDC-125840] | 18.77 |
| O=S(=O)(NCCN1CCCC1)c1ccc(-c2cccc(CNC3Cc4ccccc4C3)c2)s1 [TCMDC-132217] | 90.5 |
| O=C(Nc1ccc(Oc2ccccc2)cc1)N(Cc1ccc(-c2cccc(CN3CCNCC3)c2)cc1)C1CCN(Cc2ccccc2)CC1 [TCMDC-139637] | 111.2 |
| c1ccc(Oc2cccc(Nc3ccnc4ccccc34)c2)cc1 [TCMDC-137251] | 14.27 |
| Fc1ccccc1CNc1ncc(-c2ccsc2)c(-c2nccs2)n1 [TCMDC-125366] | 77.55 |
| CC(=O)Oc1cc(C)ccc1C1CCN(CCCCNC(=O)c2ccc(-c3ccc(C(F)(F)F)cc3)cc2)CC1 [TCMDC-138626] | 28.6 |
| O=C(Nc1ccc(F)cc1)NC1CCN(CCCCCNC(=O)C2CC2c2ccc(Cl)c(Cl)c2)CC1 (stereo not drawn) [TCMDC-136249] | 82.82 |
| COc1cccc(CNC[C@@H](O)[C@H](Cc2ccccc2)NC(=O)c2cc(N3CCCC3=O)c3[nH]cc(C(C)C)c3c2)c1 [TCMDC-132584] | -12.1 |
| O=C(Nc1ccc(Cl)cc1)Nc1ccc(-c2cccc(-c3nc4ccc(F)cc4[nH]3)c2)cc1 [TCMDC-133186] | -8.569 |
| COc1ccc2c(c1CNCCCCCCNCc1c(OC)ccc3c1CCCC3)CCCC2 [TCMDC-137817] | 117.4 |
| Cc1cc(N[C@@H](Cc2ccccc2)C(=O)NCc2cccs2)nc(NCCc2ccccn2)n1 [TCMDC-134747] | 121.6 |
| CN1CCC(NCc2ccc(-c3ccc(S(=O)(=O)NCc4ccccc4)cc3)cc2)CC1 [TCMDC-132227] | 101.8 |
| CCN(CC)CCNC(=O)c1ccc(N=Cc2c(O)[nH]c3ccc(S(=O)(=O)Cc4c(Cl)cccc4Cl)cc23)cc1 [TCMDC-135945] | 35.17 |
| Cc1noc(=O)c2ccc(NC(=O)C(O)(CSc3ccccc3)CC(C)C)cc12 (stereo not drawn) [TCMDC-135222] | 46.49 |
| O=C(NC1CCC(N2CCCC(OCc3ccccc3)C2)CC1)c1cc2ccccc2[nH]1 (stereo not drawn) [TCMDC-132892] | 14.17 |
| O=C(Nc1ccc(Cl)cc1)Nc1ccc(Cn2ncc(N3CCCNCC3)c(Cl)c2=O)cc1 [TCMDC-133331] | -14.26 |
| COc1cc(Cc2cnc(N)nc2N)c2ccsc2c1OC [TCMDC-137762] | -4.679 |
